Source: PubChem (National Center for Advancing Translational Sciences (NCATS))
An excerpt weighted towards active compounds, which were near 21% of everything screened.
NS1 function inh = blocks influenza NS1 protein function | Potency, µM (doses to about 46.1 µM), for inactives: at the top dose activity, positive = more growth | 270,000 compounds, 0.4% hits; calls by dose curve; further: potency means the concentration at half of the fitted maximal effect; actives are rising curves; nearly all actives have a fitted effect of over 50% in size
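In this qHTS, NS1 from influenza A is expressed in budding yeast, where it slows growth. Cells are switched from glucose to 2% galactose medium (pH 6.0, -URA), treated with compound, and growth recovery is read at OD600.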
FBPA Giardia inh = inhibitors of Giardia lamblia fructose-1,6-bisphosphate aldolase; Potency, µM (highest dose often 59.6 µM), for inactives: at the highest dose activity, negative = inhibition, most hits filed as inhibitors; purified Giardia FBPA; 290,000 compounds, 0.71% hits; AID 2451; further: potency means the concentration at half of the fitted maximal effect; on the % scale 0 is the no-effect control and ±100 the full control effect; nearly all actives have a fitted effect of over 55% in size
Target sequence (A8B2U2 whole entry, looked up): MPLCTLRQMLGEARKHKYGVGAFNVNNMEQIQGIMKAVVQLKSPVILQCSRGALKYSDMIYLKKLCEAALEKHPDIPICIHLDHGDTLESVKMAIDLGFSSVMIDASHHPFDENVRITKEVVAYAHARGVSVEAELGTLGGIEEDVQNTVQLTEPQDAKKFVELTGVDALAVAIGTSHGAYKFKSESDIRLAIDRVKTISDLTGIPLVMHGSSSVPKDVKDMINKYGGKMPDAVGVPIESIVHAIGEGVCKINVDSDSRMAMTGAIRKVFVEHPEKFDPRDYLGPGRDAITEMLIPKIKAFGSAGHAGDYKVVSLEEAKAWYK
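40 nM FBPA preincubated 10 min at RT with compound (up to 57.5 uM final), then substrate plus GAPDH/TPI/NAD/arsenate coupling and diaphorase/resazurin added. Fluorescence read after 20 min at RT, 525/598 nm.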
Pf growth 96h = inhibits malaria parasite growth, 96 h; P. falciparum luciferase reporter growth, 96 h; Potency, µM (highest dose often 28.7 µM), inactives show at the highest dose activity change, negative = inhibition, hits mostly inhibitors; 320,000 compounds, 6.9% hits; AID 504834; further: potency means the concentration at half of the fitted maximal effect; on the % scale 0 is the no-effect control and ±100 the full control effect
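Two parasite generations (96 h, 37 C, 5% CO2) of compound exposure in infected erythrocytes (0.05% parasitemia, 2% hematocrit). Luciferase-reporter P. falciparum; decreased luminescence indicates inhibited growth, aimed at apicoplast-acting delayed death.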
Pf growth 48h = inhibits P. falciparum growth in the first generation, 48 h; Potency, µM (highest dose often 28.7 µM), without a hit: top-dose activity change, negative = inhibition, most hits filed as inhibitors; P. falciparum luciferase growth in erythrocytes, 48 h; 310,000 compounds, 5.9% hits; further: potency means the concentration at half of the fitted maximal effect; on the % scale 0 is the no-effect control and ±100 the full control effect
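Luciferase-expressing P. falciparum in infected erythrocytes (2% hematocrit, 0.1% parasitemia final) in RPMI 1640/0.5% Albumax were exposed to compound for 48 hours at 37 C, 5% CO2; growth read as luminescence.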
Shiga toxin inh = Shiga toxin inhibition | 290,000 compounds, 9.2% hits | Vero cells, Shiga toxin protein synthesis inhibition reporter | inhibition, % at 38.7 µM | AID 2315; in the data active means inhibition mostly above about 28%, no sharp cut-off; inactive means mostly below about 43%; further: 0% is about no effect
CHX counter = counter-screen hit for Shiga toxin inhibitors, cycloheximide | cell reporter, cycloheximide protein synthesis inhibition counterscreen | max response, % | 300,000 compounds, 12% hits | AID 2314; in the data active means max response mostly above about 13%, no sharp cut-off; inactive means mostly below about 14%; further: read at 38.3 µM for the half of the compounds with a filed dose; 0% is about no effect
Numbers without * were called inactive; i = inactive; ? = inconclusive; nt = no result shown; [ ] = dose if it differs, or a comment. Unless noted, the call rests on the fitted dose curve; in most records, active means well fitted curve in the direction sought with a large enough effect; inconclusive means small, poorly fitted or top-dose-only effect, or another doubt; inactive means no such curve, though single readings can be large; an effect the other way counts as inactive or inconclusive.

SMILES	NS1 function inh	FBPA Giardia inh	Pf growth 96h	Pf growth 48h	Shiga toxin inh	CHX counter
CCOc1cccc2sc(N(CCN(C)C)C(=O)c3ccc4c(c3)OCCO4)nc12	-11.8%	nt	?	-18.9%	-17.9	-0.8
CC(C)Cc1nc2c(nnn2Cc2ccccc2F)c(=O)[nH]1	-4.6%	-1.1%	9.28µM*	?	-6.6	-1.6
CCOC(=O)c1c(-c2ccccc2)csc1NC(=O)c1ccc(N2C(=O)CCC2=O)cc1	16.0%	-0.5%	103.6%	42.1%	-11.0	-3.0
CN(c1ccccc1C(=O)Nc1ccc2c(c1)OCCO2)S(C)(=O)=O	8.6%	-2.6%	130.7%	?	-3.5	1.1
COCCN(C(=O)COC(=O)/C=C/c1cccc(OC)c1)c1c(N)n(CC(C)C)c(=O)[nH]c1=O	nt	nt	19.3%	?	nt	nt
Cc1cc(Cc2cc(C)c(N)cc2N)c(N)cc1N	8.91µM*	nt	nt	nt	nt	nt
CC(C)(C)c1ccc(CN2N=C(/C=C/c3ccccc3)CCC2=O)cc1	nt	-7.8%	-1.8%	?	-14.0	6.9
O=C(N/N=C/c1c[nH]c2ccccc12)C1CC1(c1ccccc1)c1ccccc1 (stereo not given)	1.5%	-8.4%	-9.8%	?	-6.4	-0.6
COc1ccc(CNCC(O)(c2ccc(Cl)cc2)c2ccc(Cl)cc2)cc1	-16.7%	1.0%	1.04µM*	1.17µM*	-14.3	-3.0
C=C(C)C(=O)/C=C/c1ccc(C(F)(F)F)cc1	nt	4.7%	nt	nt	nt	nt
O=C1c2ccccc2NC(c2cccc(Cl)c2)N1N=C1CCCCCC1 (stereo not given)	-5.1%	3.4%	?	?	52.1	37.2*
COc1ccc(CNCC(O)(c2ccccc2)c2ccc(F)cc2)cc1OC (stereo not given)	-0.5%	3.0%	8.28µM*	7.38µM*	-4.3	6.8
Cc1sc2nc(C(C)C)nc(SCC(=O)NCc3ccco3)c2c1C	-18.6%	11.4%	?	?	45.0	32.0*
COc1cccc(-c2ncc3ccccn23)c1	4.3%	0.6%	55.1%	166.1%	71.2*	36.3*
CCOC(=O)CCCNC(=O)CN1CCC(c2nc3ccccc3s2)CC1	-1.0%	7.5%	?	4.8%	-3.8	1.6
COc1ccc2c(c1)c(C(=O)N/N=C/c1cn(C)c3ccccc13)c(C)n2C	5.5%	-9.4%	-9.8%	-19.6%	-13.7	0.5
Cn1c(=O)c2c(ncn2CCC(=O)N/N=C/c2ccncc2)n(C)c1=O	2.5%	1.1%	28.3%	31.7%	5.4	-6.0
O=C(Nc1ccccn1)C12CC3CC(CC(C3)C1)C2	-15.0%	-0.2%	nt	13.1µM*	11.4	6.2
C/C(=N\Nc1ccc(C(=O)c2c(C)cc3ccccn23)cc1[N+](=O)[O-])c1ccc(O)cc1	2.7%	3.4%	?	9.28µM*	-6.6	-5.0
COc1cc(C=C2C(=O)NC(=O)NC2=O)ccc1OCc1ccc([N+](=O)[O-])cc1	nt	-20.5%	-3.2%	24.9%	101.7*	59.2*
CCOC(=O)C1CCCN(C(=O)c2ccc(C)c(NC(=O)C3=C(C)OCCS3)c2)C1 (stereo not given)	15.3%	nt	38.7%	-5.8%	-10.1	-0.5
NS(=O)(=O)c1ccc(N/C=C\C(=O)c2ccncc2)cc1	0.4%	-3.8%	?	38.8%	26.4	7.5
COc1cc([N+](=O)[O-])ccc1NC(=O)Nc1nc2c(s1)CCCC2	3.0%	2.9%	-4.9%	1.47µM*	10.4	-1.8
Cc1ccc(S(=O)(=O)N2CCC(C(=O)Nc3nnc(-c4ccco4)s3)CC2)cc1	2.3%	-1.0%	20.3%[5.75 µM]	?	-18.0	-1.4
Cc1ccc(Cl)cc1N1CCN(C(=O)C2CCN(c3nnc(-n4cccc4)s3)CC2)CC1	-64.4%	4.8%	?	13.1µM*	-1.4	-1.3
SMILES	NS1 function inh	FBPA Giardia inh	Pf growth 96h	Pf growth 48h	Shiga toxin inh	CHX counter
O=C(COC(=O)c1ccc2c(c1)OCO2)Nc1ccccc1Cl	nt	nt	?	16.6%	nt	nt
CC1Cc2ccccc2N1C(=O)C1CCN(S(=O)(=O)c2cccs2)CC1 (stereo not given)	-9.6%	-0.6%	0.928µM*	-26.8%	-11.2	8.8
COc1ccc(N2CCN(S(=O)(=O)CCNC(=O)c3cc(=O)c4ccccc4o3)CC2)cc1	-0.1%	nt	?	15.6%	-8.1	-0.6
COc1cc2cc(CN(Cc3nnnn3C3CCCC3)C3CCCC3)c(=O)[nH]c2cc1OC	-14.2%	1.7%	-32.2%	6.2%	-4.4	-2.6
Cc1nn(-c2ccccc2)c(Cl)c1C(=O)NCC(C)c1ccccc1 (stereo not given)	-19.6%	-4.0%	?	-21.4%	73.7*	43.4*
COc1ccc(-n2nnnc2-c2cccnc2)cc1	0.3%	5.5%	9.28µM*	0.1%	-10.0	0.9
COc1ccc(C2C(C(=O)Nc3ccc(OC)c(OC)c3)c3ccccc3C(=O)N2C)cc1 (stereo not given)	nt	-4.3%	?	?	-7.0	-1.8
O=C(NNC(=S)NC(=O)c1cccc([N+](=O)[O-])c1)c1ccc(O)cc1	-2.8%	13.3%	25.0%	22.5%	53.3*	31.9*
O=C(Nc1cccc(F)c1)N1CC2(CCN(S(=O)(=O)c3ccccc3)CC2)C1	nt	-0.9%	nt	nt	nt	nt
COc1ccc(C(=O)NC(=S)NNC(=O)c2c(-c3ccccc3)noc2C)cc1OC	-1.7%	26.7%	19.6%	57.3%	-3.1	-2.3
Cc1cc(C)nc(CCNC(=O)c2cc(COc3ccc(F)cc3Cl)on2)n1	-7.3%	0.6%	?	?	21.3	4.7
CCc1ccc(S(=O)(=O)Nc2ccc(-c3nc4cccnc4s3)cc2)s1	1.1%	0.0%	149.2%	94.8%	59.9*	35.7*
COc1ccc(CNC(=O)C2CCN(C(=O)c3csc(Nc4ccc(C)cc4)n3)CC2)cc1	-6.0%	-0.3%	-19.5%	8.28µM*	15.7	9.0
Cc1cc(C)cc(C(=O)N2CC(C)SC2=Nc2cccc(S(=O)(=O)N(C)C)c2)c1 (stereo not given)	6.1%	-12.8%	?	13.1µM*	-12.0	-1.5
CS/C(N)=N/C(=S)Nc1cccc(Cl)c1	-30.9%	?	0.0%	70.7%	94.5*	36.1*
Cn1c(CNC(=O)Nc2ccccc2)nnc1SCc1ccccc1	-4.8%	0.0%	nt	19.1%	-2.5	-1.8
CN1CCS/C1=C/C=C1\SC(=S)N(CC(=O)O)C1=O	2.5%	-25.4%	60.7%	39.9%	12.7	0.8
O=C(Nc1ccon1)c1csc2ccccc12	-35.0%	0.5%	nt	-9.0%	30.5	9.7*
CCc1cc2ccc(C)cc2nc1SCC(=O)NNC(=O)c1ccco1	3.2%	13.9%	4.65µM*	16.9%	-8.3	-1.3
CC(Oc1ccccc1F)C(=O)NNC(=O)CC(C)c1ccccc1 (stereo not given)	nt	nt	10.6%	-19.8%	nt	nt
O=C(CN1N=C(c2ccccc2)CCC1=O)NCc1ccco1	-1.0%	1.0%	i	16.6%	5.0	-3.5
